# Screening data (PubChem)
# The list is not random: actives were taken first. Their share in the collection is about 8.8%.
# HT1080NT lethal: kills 2HG-producing HT-1080-NT fibrosarcoma cells. 360,000 tested, 1.6% active. Potency, µM (top dose mostly 46.1 µM), for inactives: at the top dose activity, negative = less viability, hits mostly cytotoxic. HT-1080-NT fibrosarcoma viability, CellTiter-Glo ATP luminescence, 48 h;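 also: NT is the 2HG producing partner of a matched IDH1 knockdown line; potency is read from the fitted curve at half-maximal effect; 0% = DMSO-treated cells and -100% = media-only wells without cells; nearly all actives have a fitted effect of over 55% in size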
#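 HT-1080-NT fibrosarcoma cells (2HG-overproducing), 750 cells/well in RPMI with 5% FBS, dosed after 2 h and incubated 48 h at 37C. CellTiter-Glo luminescence normalized to DMSO and no-cell wells; concentration-response curves fitted and classed.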
# KB-V1 cytotox: KB-V1 MDR subline cytotoxicity | KB-V1 MDR cells viability, CellTiter-Glo, 72 h | AID 1347076 | Potency, µM (top dose mostly 46.1 µM), usual class: cytotoxic | 400,000 tested, 3.4% active; also: potency is read from the fitted curve at half-maximal effect; nearly all actives have a fitted effect of over 60% in size
#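 Potencies derive from concentration-effect curves fitted to normalized luminescence (CellTiter-Glo) of KB-V1 cells treated for 72 h at 37 degrees C in phenol-red-free DMEM containing 10% FBS.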
# IL-1B inflam inh: inflammasome signaling inhibition, IL-1 beta readout; THP-1 LPS/ATP IL-1B secretion, AlphaLISA, 16 h; active compounds read low; 360,000 tested, 4.7% active; activity change, % at 57.5 µM; in the data active = activity change below about -50%; inconclusive = mostly about -30% to -49%
#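 THP-1 cells pretreated 1 hr with compounds (up to 57.5 uM final), then stimulated with LPS (250 ng/mL final) plus ATP (1.25 mM final); secreted IL-1B measured by AlphaLISA after 16 hr, decreased signal indicating inhibition.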
# HT1080 IDH1KD tx: HT-1080 IDH1 knockdown cell toxicity (counter line) | Potency, µM (top dose mostly 46.1 µM), for the others: top-dose activity, negative = toxicity, hits mostly cytotoxic | HT-1080 IDH1 knockdown viability, ATP luminescence, 48 h | AID 686971 | 360,000 tested, 2% active;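 also: potency is read from the fitted curve at half-maximal effect; 0% = DMSO wells and -100% = cell-free medium wells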
#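 After a 2 h attachment period, IDH1KD HT-1080 cells took pin-transferred compound for 48 h at 37 °C; ATP-based luminescence after 10 min room-temperature reagent incubation reported viability.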
# KB-3-1 cytotox: kills parental KB-3-1 adenocarcinoma cells | Potency, µM (titrated, usually from 46.1 µM), usual class: cytotoxic | KB-3-1 viability, CellTiter-Glo ATP luminescence, 72 h | AID 1347075 | 400,000 tested, 1.4% active; also: potency is read from the fitted curve at half-maximal effect; nearly all actives have a fitted effect of over 60% in size
#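 KB-3-1 parental drug-naive adenocarcinoma cells in DMEM/10% FBS, incubated 72 h at 37 C with pin-transferred compounds across a concentration series. Viability by CellTiter-Glo luminescence; concentration-response curves fitted after normalization.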
# The depositor's hits bear a star; i = inactive; ? = inconclusive; nt = not tested or not shown. Unless noted, calls follow the shape of the dose curve; as a rule, active = well fitted curve in the direction sought with a large enough effect; inconclusive = small, poorly fitted or top-dose-only effect, or another doubt; inactive = no such curve, though single readings can be large; an effect the other way counts as inactive or inconclusive. Unless noted, % is scaled to controls: 0 for no effect and ±100 for the full control effect.
SMILES,HT1080NT lethal,KB-V1 cytotox,IL-1B inflam inh,HT1080 IDH1KD tx,KB-3-1 cytotox
Cc1ccc(NS(=O)(=O)c2ccc3c(c2)N(C)C(=O)CO3)cc1C,nt,i,nt,nt,i
CCOc1ccc(Cc2noc3c2C(=O)CC(C)(C)C3)cc1OCC,-13.4%,?,14.8,-6.6%,i
COC(=O)c1ccc2c(=O)n(CCN3CCOCC3)c(SCC(=O)C(C)(C)C)nc2c1,1.1%,10.3µM*,18.1,13.7%,i
Cn1nccc1C(=O)Nc1cccc(S(=O)(=O)N2CCOCC2)c1,8.3%,i,0.0,-1.1%,i
CCCn1nc(C(=O)NC2CCCCCC2)c2ccccc2c1=O,-6.6%,5.8µM*,29.3,4.9%,i
O=C(CCCc1nc(-c2ccccc2)no1)NC1CCCCC1,-4.8%,i,23.6,-4.0%,i
Cc1c(C(=O)NC2CCCCC2)sc2ncnc(N3CCN(c4ccccc4)CC3)c12,4.0%,i,9.5,4.4%,i
CCCn1c(=N)c(C(=O)NCC2CCCO2)cc2c(=O)n3cccc(C)c3nc21 (stereo not drawn),?,i,?,-2.9%,20.6µM*
CNC(=S)N/N=C1\C(=O)c2cccc3cccc1c23,?,?,-97.8*,?,?
O=C(NC(=S)NCCN1CCOCC1)c1cccc(Cl)c1,25.1µM*,?,4.1,?,i
Cc1c(C(C)NC(=O)c2cc(COc3cccc4cnccc34)on2)cnn1C (stereo not drawn),-12.0%,?,-6.9,-13.4%,20.6µM*
COc1cc2c(cc1OC)C(COc1ccccc1OC)N(C(=O)COc1ccc(Cl)cc1)CC2 (stereo not drawn),nt,20.6µM*,nt,nt,i
O=C(NCc1ccccn1)c1cc(Cl)ccc1OCc1ccccc1,-9.1%,i,-53.3*,-18.6%,i
O=c1cc(-c2ccncc2)oc2c1ccc1ccccc12,-18.3%,?,-83.4*,-3.5%,i
CCOC(=O)c1cc(S(=O)(=O)Nc2cc(C)c(Cl)cc2OC)[nH]n1,nt,i,nt,nt,i
COc1ccccc1C(=O)Nc1ccc2c(c1)CCCN2C(=O)c1ccccc1,18.4µM*,?,-5.0,14.6µM*,18.4µM*
O=C(/C(=C/O)N=Nc1ccccc1Cl)c1ccccc1,13µM*,i,-99.0*,14.6µM*,i
COc1cc(/C=N\NC(=O)CC#N)ccc1OC/C=C/c1ccccc1,-21.7%,i,-26.6,?,i
O=C(NCc1cccc(C(F)(F)F)c1)c1cccc(S(=O)(=O)NCc2ccccc2)c1,0.1%,18.4µM*,3.0,-4.2%,i
CN1CCN(C(=S)NC(=O)c2ccc(C(C)(C)C)cc2)CC1,-12.0%,?,2.5,-11.8%,i
COc1ccc(S(=O)(=O)N2CCC(NC(=O)OCc3c(Cl)cccc3Cl)CC2)cc1,4.8%,8.2µM*,-3.1,-0.8%,i
CNc1ccc(C=C2C=Cc3ccccc32)cc1,-1.7%,i,-72.8*,-0.3%,i
Cc1ccc(S(=O)(=O)N(C)CC(=O)Nc2nc3ccccc3s2)cc1,-2.3%,i,10.2,-21.5%,i
Cc1[nH][nH]c(=O)c1C(c1c(C)[nH][nH]c1=O)c1cn(Cc2ccc(F)cc2)c2ccccc12,-29.2%,?,-101.2*,?,?
Cc1cc(=O)oc2cc(OCCc3ccccc3)ccc12,?,i,23.3,?,20.6µM*
SMILES,HT1080NT lethal,KB-V1 cytotox,IL-1B inflam inh,HT1080 IDH1KD tx,KB-3-1 cytotox
O=C(OCCN1C(=O)c2cccc3c(N4CCOCC4)ccc(c23)C1=O)c1cccc(Cl)c1,14.6µM*,?,-4.2,9.2µM*,13µM*
CN(C)CCNC(=O)/C(=C/c1ccc(-c2ccc(Cl)cc2Cl)o1)NC(=O)c1ccccc1,?,?,-67.2*,20.6µM*,?
C[C@@H]1CCC(=O)N(CC[C@H](N=[N+]=[N-])c2ccccc2)CC1,2.8%,?,21.4,1.7%,i
COc1ccc(NS(=O)(=O)c2cc(NC(=O)c3ccc(=O)[nH]c3)ccc2C)cc1,-20.6%,?,-12.7,-7.9%,i
NCC(O)(c1ccc(Cl)cc1)c1ccc(Cl)cc1,-24.1%,i,-56.1*,1.0%,i
CCC1=NN(C(=O)COc2ccccc2C)C(O)(c2ccncc2)C1 (stereo not drawn),5.3%,i,0.0,-0.6%,i
CCCNC(=O)c1c(C)nn(-c2cccc(C)c2)c1-n1cccc1,nt,i,nt,nt,i
Cc1cccc(CN2C(=O)c3ccccc3S(=O)(=O)c3ccc(C(=O)N4CCN(c5cc(C)ccc5C)CC4)cc32)c1,nt,i,nt,nt,i
CCCC(C(=O)NC1CCCC1)N(Cc1cccs1)C(=O)c1snc(C(N)=O)c1N (stereo not drawn),-2.0%,2.31µM*,-4.4,-19.1%,i
CC(C)Nc1nc(-c2ccccc2)nc(-n2ccnc2)n1,-0.5%,i,?,-8.5%,i
O=C(NC(=S)Nc1ccccc1[N+](=O)[O-])c1ccccc1Cl,1.4%,?,nt,0.1%,13µM*
CCN(Cc1nc2ccccc2c(=O)[nH]1)C(=O)c1cc2c(s1)CCCCC2,2.5%,?,42.7,1.7%,i
